aSyn UTR act – Activators via SNCA 5'UTR binding, MLPCN | alpha-synuclein 5'UTR reporter, activators screen | activity score, % (tested at 7.5 µM), hits read low | 300,000 compounds, 7.1% hits | AID 1814; in the data active means activity score below about -60%
Numbers without * were called inactive. These entries were drawn from the full list.

SMILES	aSyn UTR act
Cc1nc2cc(-c3cccc(F)c3)nn2c(C)c1CCC(=O)N1CCC2(CC1)OCCO2	77
Cc1nc2c(=O)n(C)c(=O)nc-2n(C)n1	115
O=C(C1CC(c2ccc(Cl)c(Cl)c2)=NO1)N1CCC2(CC1)OCCO2 (stereo not given)	-131*
COc1cc2c(c(OC)c1OC)-c1ccc(O)cc1[C@@H](NC(C)=O)CC2	61
O=c1c2ccccc2nc(/C=C/c2ccc([N+](=O)[O-])o2)n1-c1ccc(O)cc1	100
Cc1cc(C(=O)N=Nc2c(O)n(C)c3ccccc23)c(C)o1	-180*
O=C(Nc1ccc2c(c1)OCO2)c1cn(Cc2ccc(F)cc2)nn1	-76*
Cc1ccccc1NC(=O)CCl	-71*
[O-]c1ccccc1-[n+]1c(-c2ccccc2)cc(-c2ccccc2)cc1-c1ccccc1	61
Cc1cc(C)cc(N2C(=O)NC(=O)/C(=C\C=C\c3ccco3)C2=O)c1	-116*
CCOC(=O)c1c(N)n(CCCOC(=O)c2ccco2)c2nc3ccccc3nc12	114
CN(C)c1ccc(/C=C/[N+](=O)[O-])cc1	-74*
Cc1cc(OCCN2CC2)c2ccccc2n1	-73*
Cc1cc(N=Nc2ccccc2C)ccc1N	-103*
CN(C)C(=O)Oc1ccc2c(c1)O/C(=C\c1cccc(Cl)c1)C2=O	-72*
Cc1c(OC(=O)N(C)C)ccc2c1O/C(=C\c1ccco1)C2=O	-134*
CN(C)C(Cc1ccccc1)C(=O)c1c[nH]c2ccccc12 (stereo not given)	-64*
N=C1c2ccccc2CN1NC(=O)c1ccc(F)cc1	-62*
Cc1cc(C(=O)Nc2ccccc2)nn1C(C)(C)C	-112*
C=C1C(=O)O[C@@H]2C[C@@H](C)[C@@H]3C=CC(=O)[C@@]3(C)[C@@H](O)[C@H]12	119
CN(C)C(=O)Oc1ccc2c(=O)c(Oc3ccccc3Br)coc2c1	-77*
CCN(CC)c1ccc(C=C2C(=O)N(C)C(=S)N(C)C2=O)o1	-86*
COc1ccc(-c2cc(=Nc3cccc(C(=O)O)c3)c3cc(C)ccc3o2)cc1	-81*
C[C@H]1O[C@@H](OC2CC[C@]3(C=O)[C@H]4CC[C@]5(C)[C@@H](C6=CC(=O)OC6)CC[C@]5(O)[C@@H]4CC[C@]3(O)C2)CC2OC(C)(C)OC21 (stereo not given in full)	96
CCC(=NCCC1=CCCCC1)c1c(O)[nH]c(=O)[nH]c1=O	48
SMILES	aSyn UTR act
CCC(=NC(C)c1ccccc1)c1c(O)[nH]c(=O)[nH]c1=O (stereo not given)	57
COc1ccc2nc(NC3=NCCN3)sc2c1	-209*
C[C@H]1C[C@@H](C)C(=O)[C@@H]([C@H](O)CC2CC(=O)NC(=O)C2)C1	97
C[C@H]1CCC/C=C/C2C[C@H](O)CC2[C@H](O)/C=C/C(=O)O1 (stereo not given in full)	100
COc1ccc2c(c1)/C(=C/c1cnc[nH]1)C(=O)N2	-62*
C[N+]1=C(/C=C/Nc2ccccc2)C(C)(C)c2ccccc21	-93*
CCOC(=O)c1ccc(NC(=O)C2C3C=CC(O3)C2C(=O)O)cc1 (stereo not given)	-77*
CN1CCc2nc(SCC(=O)OC(C)(C)C)c(C#N)cc2C1	-281*
Cc1ccc(-c2cc(-c3ccc(C)cc3)[n+](-c3ccc(C(=O)[O-])cc3)c(-c3ccc(C)cc3)c2)cc1	83
N#Cc1ccccc1NC(=O)CN1CC=C(c2ccccc2)CC1	-63*
O=Cc1cn(Cc2ccc([N+](=O)[O-])cc2)c2ccccc12	72
Nc1c2c(nc3sc4c(c13)CCCCC4)CCCC2	-139*
N#CSCC(=O)N1c2ccccc2CCc2ccccc21	-84*
CCCCn1c(O)c(/C(C)=N/NC(=O)Nc2ccccc2)c(=O)[nH]c1=O	-99*
CN(C)c1ccc(/C=C/C=C2/C(=O)NC(=O)N(c3ccccc3)C2=O)cc1	-96*
CC(C)(C)c1ccc(CSc2cnn(C(C)(C)C)c(=O)c2Cl)cc1	101
CC(=O)O[C@@]12CO[C@@H]1C[C@H](O)[C@@]1(C)C(=O)[C@H](O)C3=C(C)[C@@H](OC(=O)[C@H](O)[C@@H](NC(=O)c4ccccc4)c4ccccc4)C[C@@](O)([C@@H](OC(=O)c4ccccc4)C12)C3(C)C (stereo not given in full)	114
Cc1ccc(-c2cc(-c3ccc(C)cc3)[n+](-c3ccccc3)c(-c3ccc(C)cc3)c2)cc1	76
CCc1ccc(-c2nn(Cc3ccccc3)cc2C=O)cc1	-140*
Cc1ccc(N2C(=O)NC(=O)/C(=C\C=C\c3ccco3)C2=O)cc1	-92*
